# Screening data deposited in PubChem BioAssay by Broad Institute.
# PD-1 reversal: activators reversing PD-1 mediated T-cell inhibition, primary screen, luminescence, primary human CD4 T cells, PD-L1 beads; CellTiter-Glo 96 h; activation, % (test concentration not listed); 29,000 tested, under 10 active; AID 2316, 2010; call rule not given here
# NOMO-1 viab: NOMO-1 AML cell viability reduction, primary screen, STK33 inhibitor project, CellTiter-Glo luminescence; 7.5% of 37,000 active; inhibition, % (no concentration beside the values); AID 2330, 2010; NOMO-1 AML viability, 72 h; in the data active = inhibition above about 80%; inconclusive = no clear call, values can overlap the other calls
# Hedgehog inh: Hedgehog pathway signaling inhibitors, primary screen, luminescence, Shh-LIGHT2 cells, Gli-luciferase. Shh-LIGHT2 Gli-luciferase reporter, 30 h. inhibition, % (test concentration not listed). 2.1% of 22,000 active. AID 2313, 2010;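 active = mean inhibition across valid replicates above about 65%, limit read from the data; inconclusive = mean under the limit, yet half or more replicates past it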;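 note: pathway switched on by Shh-conditioned medium diluted 1 in 25 in low serum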
# MITF inhib: inhibitors of MITF, primary screen, MITF inhibitor project, cell-based, luminescence. AID 2240, 2010. TRPM1 promoter luciferase, 24 h. inhibition, % (test concentration not listed). 0.28% of 37,000 active; in the data active = inhibition above about 85%; inconclusive = no clear call, values can overlap the other calls; inactive = below about 68%;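 note: human melanocyte line stably carrying TRPM1 promoter luciferase reporter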
# Hits are given with their value; 0 = inactive; ? = inconclusive; - = not tested or not shown. The list is not random: actives were taken first. Their share in the collection is about 8.1%.
SMILES,PD-1 reversal,NOMO-1 viab,Hedgehog inh,MITF inhib
C[C@@H]1CN([C@H](C)CO)C(=O)c2cc(NS(=O)(=O)c3ccc(F)cc3)ccc2O[C@@H]1CN(C)Cc1ccc(C(=O)Nc2ccccc2N)cc1,0,108,-,0
COc1ccc(CN(C)C[C@H]2Oc3ccc(NS(=O)(=O)c4ccc(OC)cc4)cc3C(=O)N([C@H](C)CO)C[C@@H]2C)cc1,-,0,0,0
COc1ccc(/C=N/n2cnnc2)cc1,0,0,-,0
C[C@H]1CN([C@@H](C)CO)C(=O)Cc2cc(N(C)C)ccc2O[C@@H]1CN(C)S(=O)(=O)c1ccc(Cl)cc1,-,0,-,0
C[C@H](CO)N1C[C@H](C)[C@H](CN(C)Cc2ccc(-c3ccccc3)cc2)Oc2ccc(NC(=O)Cc3cn(C)c4ccccc34)cc2C1=O,0,85,-,0
C[C@H]1CN([C@@H](C)CO)C(=O)c2cc(NC(=O)Cc3ccccc3)ccc2O[C@H]1CN(C)S(=O)(=O)c1cn(C)cn1,0,0,0,0
C[C@H]1CN([C@@H](C)CO)C(=O)c2cc(NC(=O)C3CCCCC3)ccc2O[C@H]1CN(C)Cc1ccc2c(c1)OCO2,0,92,-,0
COc1ccc(NC(=O)Nc2ccc3c(c2)C(=O)N([C@H](C)CO)C[C@H](C)[C@H](CN(C)Cc2ccc4c(c2)OCO4)O3)cc1,-,97,-,0
C[C@@H]1CN([C@@H](C)CO)C(=O)c2cc(NC(=O)Nc3ccc(F)cc3)ccc2O[C@@H]1CN(C)Cc1ccc(C(=O)Nc2ccccc2N)cc1,0,?,-,0
C[C@@H]1CN([C@@H](C)CO)C(=O)c2cc(NC(=O)Nc3ccc(C(F)(F)F)cc3)ccc2O[C@@H]1CN(C)Cc1ccc(-c2ccccc2)cc1,0,126.2,0,0
COc1ccc(S(=O)(=O)N(C)C[C@H]2Oc3ccc(NC(=O)Nc4ccccc4)cc3C(=O)N([C@H](C)CO)C[C@@H]2C)cc1,-,0,0,0
C[C@@H]1CN([C@H](C)CO)C(=O)c2cccc(NC(=O)Nc3ccc4c(c3)OCO4)c2O[C@H]1CN(C)Cc1ccc2c(c1)OCO2,-,101,0,0
CCOC(=O)c1cnc2c(OC)cccc2c1N1CCC2(CC1)OCCO2,0,0,0,0
CCOC(=O)c1cc(C2COc3ccccc3O2)sc1NC(=S)NC(=O)c1ccccc1 (stereo unspecified),-,0,-,0
C[C@H](CO)N1C[C@H](C)[C@@H](CN(C)Cc2ccccc2)Oc2c(NC(=O)NC3CCCCC3)cccc2C1=O,0,84,0,0
CCC(C)C(=O)c1c(O)cc2c(c1O)CC(CC=C(C)C)C(C)(C)O2 (stereo unspecified),0,88.2,0,0
C[C@@H]1CN([C@@H](C)CO)C(=O)c2cccc(NC(=O)Nc3ccc(C(F)(F)F)cc3)c2O[C@@H]1CN(C)C(=O)Nc1cccc2ccccc12,0,0,0,0
C[C@H]1CN([C@@H](C)CO)C(=O)c2cccc(NC(=O)c3ccncc3)c2O[C@H]1CN(C)S(=O)(=O)c1ccc(F)cc1,0,0,0,0
C[C@H](CO)N1C[C@H](C)[C@H](CN(C)C(=O)NC2CCCCC2)Oc2ccc(NC(=O)C3CC3)cc2C1=O,0,0,-,0
Cc1cc(C)c2c(c1C(=O)Nc1cccc(C(F)(F)F)c1)CC(C)(C)C2=O,0,0,86,0
C[C@@H]1CN([C@@H](C)CO)C(=O)c2cc(NC(=O)NC3CCCCC3)ccc2O[C@@H]1CN(C)Cc1ccc(C(=O)Nc2ccccc2N)cc1,0,107.0,-,0
C[C@@H]1CN([C@H](C)CO)C(=O)c2cc(NC(=O)Nc3ccc(C(F)(F)F)cc3)ccc2O[C@H]1CN(C)C(=O)Nc1ccc(C(F)(F)F)cc1,0,109,0,0
C[C@@H]1CN([C@@H](C)CO)C(=O)Cc2cc(NC(=O)Nc3ccc(C(F)(F)F)cc3)ccc2O[C@@H]1CN(C)C(=O)NC1CCCCC1,0,113,0,0
C[C@@H]1CN([C@@H](C)CO)C(=O)c2cccc(NC(=O)Nc3ccc(F)cc3)c2O[C@H]1CN(C)Cc1ccc2c(c1)OCO2,0,113,0,0
CCOC(=O)CSc1n[nH]c(-c2ccc(Cl)cc2)n1,0,119,-,0
SMILES,PD-1 reversal,NOMO-1 viab,Hedgehog inh,MITF inhib
C=C1C(NC)CCC23CC24CCC2(C)C(C(C)N(C)C(C)=O)C(O)CC2(C)C4CCC13 (stereo unspecified),0,0,0,0
C[C@H](CO)N1C[C@H](C)[C@H](CN(C)C(=O)NC2CCCCC2)Oc2ccc(NC(=O)Nc3ccc(C(F)(F)F)cc3)cc2CC1=O,0,0,0,0
Cc1ccc(S(=O)(=O)Nc2cccc3c2O[C@H](CN(C)Cc2ccc(Cl)c(Cl)c2)[C@H](C)CN([C@H](C)CO)C3=O)cc1,0,0,0,0
C[C@H](CO)N1C[C@H](C)[C@H](CN(C)Cc2ccc(C(=O)Nc3ccccc3N)cc2)Oc2ccc(NS(=O)(=O)c3ccccc3)cc2C1=O,0,109,-,0
COc1ccccc1N(Cc1cc2ccc(C)cc2[nH]c1=O)S(=O)(=O)c1ccccc1,0,108,-,0
C[C@@H]1CN([C@H](C)CO)C(=O)c2cc(NC(=O)Cc3cn(C)c4ccccc34)ccc2O[C@H]1CN(C)Cc1ccc(C(F)(F)F)cc1,0,0,-,0
CO[C@@]12[C@@H]3NC3CN1C1=C(C(=O)C(N)=C(C)C1=O)[C@@H]2COC(N)=O (stereo partly specified),-,106,67,0
Cc1cc(C(=O)Nc2cccc3c2O[C@@H](CN(C)C(=O)Nc2cccc4ccccc24)[C@@H](C)CN([C@@H](C)CO)C3=O)n(C)n1,0,0,-,0
Cc1ccc(O)c(C2=Nc3ccccc3N=C(C(F)(F)F)C2)c1,0,89,0,0
CC(C)NC(=O)Nc1ccc2c(c1)CC(=O)N([C@@H](C)CO)C[C@@H](C)[C@@H](CN(C)Cc1ccc(C(=O)O)cc1)O2,0,0,0,0
Cc1noc(C)c1S(=O)(=O)Nc1cccc2c1O[C@@H](CN(C)S(=O)(=O)c1ccc(Cl)cc1)[C@@H](C)CN([C@@H](C)CO)C2=O,-,0,106,0
COc1ccc(-c2cc(=O)c3c(O)cc(O)cc3o2)cc1,-,0,0,0
C[C@@H]1CCCCO[C@H](CN(C)C(=O)Nc2ccc(C(F)(F)F)cc2)[C@@H](C)CN([C@H](C)CO)C(=O)c2cc(NC(=O)c3ccccc3)ccc2O1,0,0,0,0
C[C@@H]1CN([C@H](C)CO)C(=O)c2cccc(NC(=O)Nc3ccc(F)cc3)c2O[C@H]1CN(C)Cc1ccc(C(=O)Nc2ccccc2N)cc1,0,127.2,-,0
C[C@@H]1CN([C@@H](C)CO)C(=O)c2cccc(NC(=O)Nc3ccc4c(c3)OCO4)c2O[C@@H]1CN(C)Cc1ccc(C(F)(F)F)cc1,0,82,0,0
COc1ccc(S(=O)(=O)Nc2cccc3c2O[C@@H](CN(C)S(=O)(=O)c2ccc(F)cc2)[C@H](C)CN([C@@H](C)CO)C3=O)cc1,0,0,0,0
